The list is not random: actives were taken first. Their share in the collection is about 7.3%.
HEK cytotox – Cytotoxic Profiling in HEK 293 Cell Line of Diverse Libraries Using Quantitative High-Throughput Screening. HEK 293 viability, ATP luminescence (CellTiter-Glo), 48-72 h. Potency, µM (top dose mostly 115 µM), hits mostly inhibitors. actives 6.6% (n = 94,000). AID 1345083, 2018; also: nearly all actives have a fitted effect of over 60% in size
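Pintool-delivered compounds were incubated with HEK 293 cells (250 cells/well) at 37 degree Celsius for 48 or 72 hr. ATP-dependent luminescence (CellTiter-Glo) then reported remaining viable cells.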
HEK293 viab – GF-AFC viability counterscreen for inhibitors of alpha-synuclein gene (SNCA) expression | HEK-293-SNCA-luc viability, GF-AFC fluorescence, 24 h | Potency, µM (series often up to 57.1 µM), most hits filed as cytotoxic | actives 0.12% (n = 150,000); also: nearly all actives have a fitted effect of over 30% in size
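Cytotoxicity counterscreen: after 24 h compound treatment of genome-edited SNCA-luciferase HEK-293 cells, live-cell protease substrate GF-AFC read by fluorescence after 30 min; activity scaled between DMSO (0%) and medium-only (-100%), curves Hill-fitted.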
SNCA expr inh – Primary qHTS assay for inhibitors of alpha-synuclein gene (SNCA) expression; HEK-293 SNCA-luciferase knock-in, luminescence, 24 h; Potency, µM (top dose mostly 57.2 µM), usual class: inhibitors; actives 0.17% (n = 140,000); AID 1671194, 2021; also: nearly all actives have a fitted effect of over 45% in size
IP6K1 inh – Primary qHTS assay for small molecule inhibitors of Inositol hexaphosphate kinase 1 (IP6K1); Inositol hexakisphosphate kinase 1 (Homo sapiens), Q92551; IP6K1 kinase, ADP-Glo luminescence, 2 h; hits give low values; activity change, % (series mostly up to about 58 µM); actives 0.81% (n = 140,000); AID 1645851, 2021; in the data active = activity change below about -25%
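ADP-Glo luminescence measures ADP made by human IP6K1 during a 2 h RT reaction with ATP/IP6 (mix at 1.3 mM/130 uM); top library doses 57.5 and 19.1 uM final.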
NIH3T3 tox – Cytotoxic Profiling in NIH 3T3 Cell Line of Diverse Libraries Using Quantitative High-Throughput Screening. NIH 3T3 viability, CellTiter-Glo ATP luminescence, 48-72 h. Potency, µM (highest dose often 96.7 µM), most hits filed as inhibitors. actives 4.3% (n = 94,000). AID 1345082, 2018; also: nearly all actives have a fitted effect of over 55% in size
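Cells were seeded at 400 per well, treated with pin-transferred compound, and kept 48 or 72 hr at 37 °C before CellTiter-Glo addition and luminescence imaging of cellular ATP.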
FLuc inh-1 – Firefly luciferase inhibition profiling of diverse chemical library using quantitative high-throughput screening; Luciferin 4-monooxygenase (Photinus pyralis), P08659; purified P. pyralis luciferase, luminescence, biochemical; Potency, µM (highest dose often 115 µM), most hits filed as inhibitors; actives 2.5% (n = 76,000); AID 1347043, 2019; also: nearly all actives have a fitted effect of over 65% in size
Target sequence (P08659 whole entry, looked up): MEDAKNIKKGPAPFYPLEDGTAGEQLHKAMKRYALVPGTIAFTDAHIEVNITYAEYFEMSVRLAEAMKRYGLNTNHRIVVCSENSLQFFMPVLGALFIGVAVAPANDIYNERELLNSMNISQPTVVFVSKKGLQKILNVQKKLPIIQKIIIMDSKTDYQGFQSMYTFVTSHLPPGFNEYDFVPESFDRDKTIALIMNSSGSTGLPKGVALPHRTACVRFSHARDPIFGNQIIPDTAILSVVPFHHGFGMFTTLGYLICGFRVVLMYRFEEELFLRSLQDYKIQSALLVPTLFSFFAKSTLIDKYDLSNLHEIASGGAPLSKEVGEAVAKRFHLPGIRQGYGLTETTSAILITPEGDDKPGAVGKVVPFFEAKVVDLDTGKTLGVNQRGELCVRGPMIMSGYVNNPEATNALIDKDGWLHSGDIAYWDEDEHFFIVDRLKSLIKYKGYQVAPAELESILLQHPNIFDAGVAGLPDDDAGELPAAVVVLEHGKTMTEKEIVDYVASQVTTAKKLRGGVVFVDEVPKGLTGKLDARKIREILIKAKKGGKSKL
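Purified P. pyralis luciferase (10nM final) in 50mM Tris acetate pH 7.5, 10mM Mg acetate, 0.01% Tween-20, 0.05% BSA with 10uM D-luciferin and 10uM ATP. Compounds titrated qHTS. Luminescence imaged on CCD.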
FLuc SDR -ATP – Firefly luciferase (FLuc-C-HiBiT) SDR gain of signal screen - without ATP | Purified FLuc-C-HiBiT, Nano-Glo HiBiT luminescence, no ATP | Potency, µM (top dose mostly 32.7 µM), hits mostly activators | shares compounds with FLuc inh-1 | actives 7.8% (n = 1,300); also: nearly all actives have a fitted effect of over 55% in size
FLuc SDR ATP – Firefly luciferase (FLuc-C-HiBiT) SDR gain of signal screen - plus ATP. shares compounds with FLuc inh-1. purified FLuc-C-HiBiT + ATP, HiBiT complementation luminescence. Potency, µM (highest dose often 32.7 µM), hits mostly activators. actives 8.7% (n = 1,300);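 also: signal reports ligand binding via conformational change of the enzyme rather than luciferase catalysis; nearly all actives have a fitted effect of over 55% in size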
FLuc inh-2 – Firefly luciferase (FLuc-C-HiBiT) enzymatic inhibition screen - Functional assay; Potency, µM (highest dose often 32.7 µM), most hits filed as inhibitors; AID 1963320, 2024; shares compounds with FLuc inh-1; actives 42% (n = 1,300); purified FLuc-C-HiBiT enzyme, luciferin luminescence; also: nearly all actives have a fitted effect of over 70% in size
Numbers stand for hits; [ ] = dose if it differs, or a comment. Unless noted, calls follow the shape of the dose curve; as a rule, active = well fitted curve in the direction sought with a large enough effect; inconclusive = small, poorly fitted or top-dose-only effect, or another doubt; inactive = no such curve, though single readings can be large; an effect the other way counts as inactive or inconclusive.

What do the screens show for `Cc1ccc(CN2CCn3c(nn(-c4ccc(C(F)(F)F)cc4)c3=O)C2)cc1`?
HEK cytotox: inconclusive; HEK293 viab: inactive; SNCA expr inh: inactive; IP6K1 inh: inactive; NIH3T3 tox: inconclusive; FLuc inh-1: inactive

What do the screens show for `CNC(=O)c1cccc(-c2cnc(Nc3cccnc3OC)c3c2CCO3)c1`?
HEK cytotox: 28µM; HEK293 viab: inconclusive; SNCA expr inh: inactive; IP6K1 inh: inactive; NIH3T3 tox: 45µM; FLuc inh-1: 3.5µM; FLuc SDR -ATP: inactive; FLuc SDR ATP: inactive; FLuc inh-2: 5.1µM

Results for Cc1ccc(-c2cc(C(=O)NCc3c(C)cc(C)[nH]c3=O)c3c(c2)N(C)CCO3)cc1 ?
HEK cytotox: inconclusive; HEK293 viab: inactive; SNCA expr inh: inactive; IP6K1 inh: inactive; NIH3T3 tox: inconclusive; FLuc inh-1: inactive

Results for CCn1ccc(C(=O)N2CCCC(CN3CCC(C)CC3)CC2)n1 (centres undefined) ?
HEK cytotox: inactive; HEK293 viab: inactive; SNCA expr inh: inactive; IP6K1 inh: inactive; NIH3T3 tox: inactive; FLuc inh-1: inactive

What do the screens show for `Clc1cccc(-c2cnc([C@@H]3COCCN3Cc3cnc[nH]3)[nH]2)c1`?
HEK cytotox: inconclusive; HEK293 viab: inactive; SNCA expr inh: inactive; IP6K1 inh: inactive; NIH3T3 tox: inactive; FLuc inh-1: inactive

What do the screens show for `Clc1ccc2oc([C@H]3CCN(Cc4cccs4)C3)nc2c1`?
HEK cytotox: inconclusive; HEK293 viab: inactive; SNCA expr inh: inactive; IP6K1 inh: inactive; NIH3T3 tox: inconclusive; FLuc inh-1: inconclusive

Results for CCN1CCN(CCNC(=O)c2cccc3c2CCN3C(=O)Nc2ccc(C)cc2)CC1 ?
HEK cytotox: inconclusive; HEK293 viab: inactive; SNCA expr inh: 13µM; IP6K1 inh: inactive; NIH3T3 tox: inconclusive; FLuc inh-1: 2µM; FLuc SDR -ATP: inconclusive; FLuc SDR ATP: 1.6µM; FLuc inh-2: 1.1µM

What do the screens show for `CCC1Oc2ccc(NC(=O)COc3ccccc3)cc2CN(Cc2cc(F)cc(F)c2)C1=O` (centres undefined)?
HEK cytotox: inconclusive; HEK293 viab: inactive; SNCA expr inh: inactive; IP6K1 inh: inactive; NIH3T3 tox: inconclusive; FLuc inh-1: inactive

Results for COc1ccc(-c2nnc(C[C@@H]3C[C@@H](C(C)C)[C@H](CNCc4cccnc4)C=C3C)o2)cc1 ?
HEK cytotox: inconclusive; HEK293 viab: inactive; SNCA expr inh: inactive; IP6K1 inh: inactive; NIH3T3 tox: inconclusive; FLuc inh-1: inactive

How did O=C(c1nnc(CN2CCOCC2)n1-c1ccccc1)N1CCC[C@@H]1C(c1ccccc1)c1ccccc1 do in these assays?
HEK cytotox: inconclusive; HEK293 viab: inactive; SNCA expr inh: inactive; IP6K1 inh: inactive; NIH3T3 tox: inconclusive; FLuc inh-1: inactive

Results for O=C(c1ccncc1)N1CCC2(CC1)CC(N1CCCC1)CCO2 (centres undefined) ?
HEK cytotox: inactive; HEK293 viab: inactive; SNCA expr inh: inactive; IP6K1 inh: inactive; NIH3T3 tox: inactive; FLuc inh-1: inactive

What do the screens show for `O=C(Nc1ccccc1)N1CCN(c2ccc3nnc(C4CC4)n3n2)CC1`?
HEK cytotox: inconclusive; IP6K1 inh: inactive; NIH3T3 tox: inconclusive

Results for COc1cccc(Nc2ncc(-c3ccc(OC)nc3)c3c2OCC3)c1 ?
HEK cytotox: inconclusive; HEK293 viab: inactive; SNCA expr inh: inactive; IP6K1 inh: inactive; NIH3T3 tox: inconclusive; FLuc inh-1: 5.6µM; FLuc SDR -ATP: inactive; FLuc SDR ATP: inactive; FLuc inh-2: inconclusive

How did O=C(NC1CCN(C(=O)c2ccc(-c3cncnc3)cc2)CC1)c1ccc(Cl)nc1 do in these assays?
HEK cytotox: inactive; HEK293 viab: inactive[12.5 µM]; SNCA expr inh: inactive; IP6K1 inh: inactive; NIH3T3 tox: inactive

How did O=C1CCC2(CCN(C(=O)c3cnccn3)CC2)CN1CC1CCCO1 (centres undefined) do in these assays?
HEK cytotox: inactive; HEK293 viab: inactive; SNCA expr inh: inactive; IP6K1 inh: inactive; NIH3T3 tox: inactive; FLuc inh-1: inactive

Results for COc1ccc(NC(=O)Cn2c(-c3ccc(Cl)cc3)nc(C)c(CCO)c2=O)cc1OC ?
HEK cytotox: inactive; HEK293 viab: inactive; SNCA expr inh: inactive; IP6K1 inh: inactive; NIH3T3 tox: inactive; FLuc inh-1: inactive

What do the screens show for `COc1ccc(CCNC(=O)c2ccc3nnc(C4CCOCC4)n3c2)cc1`?
HEK cytotox: inactive; IP6K1 inh: inactive; NIH3T3 tox: inactive

What do the screens show for `COc1ncccc1CN1CC[C@@H]2OCC(=O)N(Cc3ccccc3)[C@H]2CC1`?
HEK cytotox: 112µM; HEK293 viab: inactive; SNCA expr inh: inactive; IP6K1 inh: inactive; NIH3T3 tox: 100µM; FLuc inh-1: inactive

What do the screens show for `Cc1ccc(CN2CCC3(CCNCC3)C2)c(Cl)c1Cl`?
HEK cytotox: inconclusive; HEK293 viab: inactive; SNCA expr inh: inactive; IP6K1 inh: inactive; NIH3T3 tox: inconclusive; FLuc inh-1: inactive

Screening data deposited in PubChem by National Center for Advancing Translational Sciences (NCATS).
